Screens (PubChem BioAssay)
Hits are enriched below; roughly 4.1% of the tested compounds scored in any of these assays.
ssDAF-12 act = S. stercoralis DAF-12 nuclear receptor activators, primary screen, cell-based, luminescence, HEK293, GRIP1 co-expression, lit1-tk-luc. Nuclear hormone receptor DAF-12 (Strongyloides stercoralis). HEK293 ssDAF-12/GRIP1 lit1-tk-luc reporter; % of 3 µM dafachronic acid response. activation, % at 6.8 µM. 1% of 370,000 active;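 active = activation above the mean over all tested compounds plus 3 SD, cut at about 0.9% in these data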;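 also: 0% = DMSO-only wells and 100% = 3 µM delta7-dafachronic acid wells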
hcDAF-12 act = H. contortus DAF-12 nuclear receptor activators, primary screen, cell-based, luminescence, HEK293, lit1-tk-luc reporter. HEK293 hcDAF-12 lit1-tk-luc reporter; 0% DMSO, 100% Δ7-dafachronic acid. activation, % at 6.8 µM. 1.4% of 370,000 active;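 active = activation above the mean of all tested compounds plus 3 SD, cut at about 5.5% in these data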;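 also: 100% = response to 3 µM Δ7-dafachronic acid high control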
DAX1 inh-1 = DAX1 (NR0B1) inhibitors, primary screen, cell-based, HEK293, Gal4-DAX1, luciferase luminescence. 0.99% of 340,000 active. HEK293 Gal4-DAX1 luciferase reporter. inhibition, % at 6.75 µM. Nuclear receptor subfamily 0 group B member 1 (Homo sapiens), P51843. AID 504766, 2011;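 active = inhibition above the mean over all tested compounds plus 3 SD, cut at about 4.2% in these data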;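 also: 0% = DAX1-transfected cells with DMSO and 100% = empty-vector control cells with DMSO; inhibition shows as a rise in luminescence from relieved DAX1 repression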
Target sequence (P51843 207-470 limits assumed): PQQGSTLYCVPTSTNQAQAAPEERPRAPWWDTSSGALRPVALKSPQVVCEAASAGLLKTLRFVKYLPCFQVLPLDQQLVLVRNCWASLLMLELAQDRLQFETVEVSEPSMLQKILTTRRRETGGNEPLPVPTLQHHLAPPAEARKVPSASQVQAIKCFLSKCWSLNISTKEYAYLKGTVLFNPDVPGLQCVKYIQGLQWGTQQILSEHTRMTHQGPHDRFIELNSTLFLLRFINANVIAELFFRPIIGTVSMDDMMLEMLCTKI
DAX1 inh-2 = DAX1 (NR0B1) inhibitors on StAR promoter, primary screen, cell-based, luminescence, SF-1 (NR5A1), full-length DAX-1; HEK293T StAR-luciferase reporter, SF-1/DAX-1 repression relief; 1.1% of 370,000 active; inhibition, % at 6.8 µM;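 active = inhibition above the mean over all tested compounds plus 3 SD, cut at about 3.6% in these data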;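 also: 0% = DAX-1 cells with DMSO and 100% = cells lacking DAX-1 with DMSO; higher inhibition means more luminescence from relief of DAX-1 repression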
hgDAF-12 ag = H. glycines DAF-12 receptor agonists, primary screen, cell-based, luminescence, HEK293, GAL4 fusion, UAS-luciferase; Nuclear hormone receptor DAF-12 (Heterodera glycines), GAL4 fusion; HEK293 GAL4-hgDAF12 UAS-luciferase reporter, agonist luminescence; normalized to butyrate control; activation, % at 6.8 µM; 1.8% of 370,000 active; AID 687014, 2013;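 active = activation above a cutoff set at the mean of all screened compounds plus 3 SD, cut at about 10% in these data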;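 also: 0% = DMSO wells and 100% = sodium butyrate wells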
Numbers without * were called inactive; . = no result shown.

SMILES	ssDAF-12 act	hcDAF-12 act	DAX1 inh-1	DAX1 inh-2	hgDAF-12 ag
Cc1ccc(C(=O)Nc2ccc(Cl)cc2C(F)(F)F)c(Cl)c1	-1	0	1	0	13*
CC1=C(C(=O)N2CCOCC2)CC(CC(=O)NCc2cccc3ccccc23)C(=O)N1Cc1ccc(C(C)(C)C)cc1 (stereo unspecified)	-1	-2	.	-1	-4
Cc1occc1C(=O)Nc1ccccc1NC(=O)c1ccoc1C	-1	2	0	0	-2
Cc1cc2nncn2c2ccccc12	-1	-1	2	1	-1
Cc1ccccc1NS(=O)(=O)c1nnc(NC(=O)c2ccc(Br)cc2)s1	-1	0	1	0	0
COc1ccc(/C=C2\SC(=S)N(N3C(=O)CCC3=O)C2=O)cc1O	0	-1	4.4*	0	-2
O=C(OCC#CCSc1nnc(-c2ccccc2Cl)o1)c1ccc(F)cc1	-1	-1	.	.	6
COc1ccc(NC(=O)c2ccccc2F)cc1Cl	0	3	1	2	11*
O=C(Nc1ccc(Br)c(Cl)c1)c1ccco1	0	4	4	1	11*
O=C(NC(=S)NNC(=O)[C@H]1C[C@@H]1c1ccccc1)c1cccc(F)c1	1.4*	1	-1	1	0
Cc1occc1C(=O)n1nnc2ccccc21	-1	5.8*	.	-1	-2
O=C1C(=O)N(CCN2CCOCC2)C(c2ccccc2)/C1=C(\O)c1ccc2c(c1)OCCO2 (stereo unspecified)	-1	1	1	4.0*	-2
Cc1c(C(=O)c2ccccc2)oc2ccc3ccccc3c12	-1	2	6.6*	1	8
CC1=NN(C(=O)c2ccco2)C(O)(c2ccccc2)C1 (stereo unspecified)	1.0*	3	6.3*	1	11*
COc1ccc(N2C(=O)S[C@@H]3CS(=O)(=O)C[C@@H]32)cc1	-1	-2	0	0	-3
Cc1ccc(F)cc1C(=O)N1CCCC(c2cc(C(=O)Nc3ccccc3Cl)no2)C1 (stereo unspecified)	-1	-2	.	-2	2
COc1ccc(CC(=O)OCC(=O)Nc2ccc3[nH]c(=O)[nH]c3c2)cc1OC	-1	-1	1	0	-2
O=C(Nc1cc(Cl)ccc1Oc1ccccc1)c1ccccc1F	-1	-2	-1	-1	-1
O=C(c1ccc2nc(Cc3cccc(Cl)c3)oc2c1)N1CCOCC1	-1	6.0*	1	3.9*	5
O=C(COc1ccc(S(=O)(=O)N2CCOCC2)cc1)NCc1ccco1	1.6*	-2	0	0	0
COc1cc2c(cc1NC(=O)CSc1nnc(COc3ccccc3)n1Cc1ccco1)oc1ccccc12	0	0	.	0	4
O=C(Nc1ccc2c(c1)OCO2)NC1CCCCN(Cc2cccc(Cl)c2)C1=O (stereo unspecified)	-1	-4	.	-2	-1
COc1ccc(N(C)S(=O)(=O)c2cccc(C(=O)N3CCN(c4cccc(C)c4C)CC3)c2)cc1	-1	0	1	-1	2
CN(C)c1ccc(/C=C/CNC[C@H]2O[C@@H](n3ccc(N)nc3=O)[C@H](O)[C@@H]2O)cc1	-1	0	2	-1	0
Cc1cccnc1NC(=O)c1ccc(S(=O)(=O)N2CCCCCC2)cc1	-1	0	1	0	1
SMILES	ssDAF-12 act	hcDAF-12 act	DAX1 inh-1	DAX1 inh-2	hgDAF-12 ag
COC(=O)[C@]12CCCCC=C1N(Cc1cccc3ccccc13)C(=O)[C@H](CC(=O)NCc1ccc(OC)c(OC)c1)C2	-3	-6	.	-8	-16
Cc1c(Cl)cccc1S(=O)(=O)Nc1ccnn1C	-1	-1	4.3*	0	2
COc1ccc(O)cc1	-1	0	4.5*	0	0
COC(=O)[C@]12C[C@H](CC(=O)NCc3cccc4ccccc34)C(=O)N(Cc3ccco3)C1=C[C@H](C1CCCC1)O[C@@H]2C	-1	0	.	0	0
NC1=NN=C(c2ccc3c(c2)OCCO3)CS1	-1	3	-1	4.5*	13*
COCCCNC(=O)Cn1nnc(-c2ccccc2NC(=O)c2ccccc2F)n1	-2	-1	-1	-1	-4
CC(=O)Nc1ccc(N/C=C/C(=O)c2ccc(Cl)cc2)cc1	-1	2	0	1	3
CC(C)(C)OC(=O)N1CCN(C(=O)c2[nH]cnc2C(=O)Nc2cccc(Cl)c2)CC1	-1	0	5.9*	0	4
CCc1cccc(Nc2cc(C)nc3nc(C)nn23)c1	-1	-2	4.3*	-1	3
Cc1cccc2cc(CN(C(=O)c3cccc([N+](=O)[O-])c3)C(C)C)c(=O)[nH]c12	0.9*	2	0	1	-1
COc1ccc(-c2cn3c(C)c(C(=O)NCCN4CCOCC4)sc3n2)cc1	-1	5	-2	0	1
Cc1ccc2nc(NC(=O)c3ccc(Cl)s3)sc2c1	0	3	9.8*	4.0*	8
CCCCn1c(N)c(N(CC)C(=O)COc2ccc(C#N)cc2)c(=O)[nH]c1=O	1.3*	0	1	0	-1
CC(=O)Nc1ccc(SC(C)C(=O)NC2CCCC2)cc1 (stereo unspecified)	-1	-1	0	0	0
COc1cccc(/C=N/N=C(\N)c2nonc2N)c1O	0	3	3	3	13*
CCc1nnc(NC(=O)CSc2nnc3c(n2)[nH]c2ccccc23)s1	1.8*	-1	0	0	1
CCN(C(=O)Cc1c(C(=O)O)[nH]c2ccccc12)c1cc(OC)ccc1OC	-1	3	4.8*	0	1
Cc1ccc(C(=O)N(CCN2CCCCC2)CC2CCCN(C3CCCC3)C2)s1 (stereo unspecified)	0	3	0	4.4*	7
C=C1c2ccccc2O[C@H](C(=O)OCC)[C@@H]1C1CCCCC1	-1	2	-1	4.1*	1
Brc1ccc(NCc2cccc3ccccc23)nc1	-1	-2	-1	0	-1
Cc1ccc(/C=C2\C(=O)ON=C2c2ccccc2)o1	-1	-1	.	0	0
Cc1ccc(C(=O)N[C@H](C(=O)OCC(=O)NC2CCS(=O)(=O)C2)C(C)C)cc1 (stereo partly specified)	1.5*	1	1	0	6
CN1C2=N[C@H](c3ccc(Br)cc3)CC(=O)N2/C(=C\c2ccccc2)[C@@H]1c1ccccc1	-2	-2	.	.	0
Clc1ccc(Cn2ccc3ccccc32)cn1	-1	1	6.0*	0	-1
Cc1cccc(C)c1NC(=O)CCN1C(=O)C2C3CCC(C3)C2C1=O (stereo unspecified)	-2	-2	1	0	2
